# From PubChem
# HCMV inh: human cytomegalovirus inhibition. activity change, negative = inhibition, % at 57.5 µM. HFF cells, HCMV-luciferase reporter, 72 h; active compounds read low. 4.5% of 410,000 active. AID 1259415; in the data active means activity change below about -60%; inconclusive means no clear call, values can overlap the other calls; inactive means above about -39%
#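 Inhibition of viral replication was scored as loss of reporter luminescence in HFFs infected with HCMV-luciferase (MOI 1 PFU/cell) for 72 h; compounds tested at 2 doses, normalized to buffer and Salinomycin controls.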
# Vaccinia mCherry: inhibitors of vaccinia virus infection (mCherry reporter signal) | Vaccinia virus mCherry reporter infection, fluorescence | Potency, µM (doses to about 36.5 µM), for the others: at the top dose activity change, negative = inhibition, usual class: inhibitors | 0.63% of 310,000 active | AID 720579; calls by dose curve; tested in A549 cells; further: potency means the concentration at half of the fitted maximal effect; nearly all actives have a fitted effect of over 35% in size
# LmPK inh: blocks Leishmania mexicana pyruvate kinase activity; Q27686; purified LmPK, Kinase-Glo ATP luminescence, 1 h; Potency, µM (series often up to 57.5 µM), for inactives: at the highest dose activity change, negative = inhibition, actives largely listed as inhibitors; 0.37% of 290,000 active; AID 1721; further: potency means the concentration at half of the fitted maximal effect
# Target sequence (Q27686 whole entry, looked up): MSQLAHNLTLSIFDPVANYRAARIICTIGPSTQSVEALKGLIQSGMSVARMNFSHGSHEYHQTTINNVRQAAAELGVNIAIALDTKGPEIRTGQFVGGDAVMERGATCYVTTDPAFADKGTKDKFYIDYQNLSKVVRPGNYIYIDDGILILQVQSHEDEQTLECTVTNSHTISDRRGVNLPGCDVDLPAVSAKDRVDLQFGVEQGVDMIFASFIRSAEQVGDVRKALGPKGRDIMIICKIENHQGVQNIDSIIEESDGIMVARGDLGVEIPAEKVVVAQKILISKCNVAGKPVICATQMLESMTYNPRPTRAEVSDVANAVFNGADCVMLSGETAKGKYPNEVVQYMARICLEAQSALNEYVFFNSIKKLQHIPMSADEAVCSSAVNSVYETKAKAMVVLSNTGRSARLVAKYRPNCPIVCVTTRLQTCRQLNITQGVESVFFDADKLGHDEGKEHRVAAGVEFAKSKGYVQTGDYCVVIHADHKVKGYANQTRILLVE
#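 Screened at intermediate enzyme activity to detect both inhibitors and activators: LmPK at 0.1 nM, with a 0.5 nM enzyme column as activation reference. PEP 0.5 mM, ADP 0.1 mM; ATP detected by luminescence after 1 h.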
# TbPYK inhibitor: T. brucei pyruvate kinase inhibition; Potency, µM (doses to about 76.8 µM), without a hit: top-dose activity, negative = inhibition, most hits filed as inhibitors; AID 624173; Q57TT1; 0.12% of 410,000 active; TbPYK enzyme, Kinase-Glo Plus ATP luminescence, 45 min; further: potency means the concentration at half of the fitted maximal effect; nearly all actives have a fitted effect of over 50% in size
#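 Readout: single end-point luminescence (Kinase-Glo Plus, 10 min). Reaction conditions were TbPYK/substrate plus 130 uM ADP, 45 min at RT, pH 7.2 TEA buffer. No-enzyme wells served as controls, and data were normalized before concentration-response fitting.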
# Vaccinia Venus: inhibitors of vaccinia virus (Venus reporter); Potency, µM (series often up to 36.5 µM), for inactives: top-dose activity change, negative = inhibition, actives largely listed as inhibitors; AID 720580; 0.46% of 330,000 active; Vaccinia virus Venus reporter expression, fluorescence; calls by dose curve; tested in A549 cells; further: potency means the concentration at half of the fitted maximal effect; nearly all actives have a fitted effect of over 30% in size
# The depositor's hits bear a star; i = inactive; u = inconclusive; x = no result given. The list is not random: actives were taken first. Their share in the collection is about 5%. Unless noted, the call rests on the fitted dose curve; in most records, active means well fitted curve in the direction sought with a large enough effect; inconclusive means small, poorly fitted or top-dose-only effect, or another doubt; inactive means no such curve, though single readings can be large; an effect the other way counts as inactive or inconclusive. On the % scale 0 is the no-effect control and ±100 the full control effect.
SMILES,HCMV inh,Vaccinia mCherry,LmPK inh,TbPYK inhibitor,Vaccinia Venus
CCOC(=O)c1cnc2c(OC)cccc2c1NCc1cccnc1,-62*,x,-1%,-4%,x
CN(C)/C=N/c1ncc(C(=O)c2ccc(Cl)cc2Cl)s1,-61*,-7%,0%,3%,-4%
CC(C)C(NC(=O)c1ccc2c(c1)OCO2)C(=O)N/N=C/c1cccs1 (stereo unspecified),14,-15%,0%,13%,-16%
Cc1ccccc1-n1nc(CO)c(C(=O)NCC(c2ccccc2)c2ccccc2)n1,-86*,-12%,x,-1%,-23%
Cc1cccc(Nc2nc(-c3c(C)nc4ccccn34)cs2)c1,-95*,u,2%,0%,u
CCN1CCN(Cc2ccc(NC(=O)c3ccc(C)c(NC(=O)c4nccn4C)c3)cc2C(F)(F)F)CC1,-16,-10%,-2%,1%,u
O=C(Nc1ccncc1)c1ccc(-c2ccccc2)cc1,-77*,-6%,-3%,9%,u
O=C(COC(=O)Cc1ccc(Cl)c(Cl)c1)Nc1ccc2[nH]c(=O)[nH]c2c1,-8,-19%,x,-6%,-17%
O=C(O)c1ccnc(C(=O)O)c1,15,u,3%,2%,-4%
CC(OC(=O)c1ccc2c(=O)n3c(nc2c1)CCCCC3)C(=O)Nc1ccc(Cl)cn1 (stereo unspecified),-7,i,3%,1%,-10%
Cc1ccc(S(=O)(=O)Nc2cccc(-c3cn4cccc(C)c4n3)c2)cc1,-14,-6%,x,2%,-12%
O=C1/C(=C\c2cccc([N+](=O)[O-])c2O)SC(=S)N1Cc1ccccc1,-64*,x,2%,2%,x
Cc1cc(-c2ccccc2)cc(-c2ccccc2)[n+]1CCc1ccccc1,-98*,u,x,-12%,u
COCCCNc1nc2c(-c3cccc(Br)c3)nnn2c2ccccc12,39,5%,x,-2%,-3%
CC1(C)Cc2ccccc2C2=NNC(=O)C2=N1,-102*,u,-2%,-1%,28µM*
COc1cc(C(=O)N/N=C(\Cc2ncc[nH]2)c2ccccc2)cc(OC)c1OC,-20,u,7%,-7%,u
CCOc1ccccc1N(CC(=O)NC1CCCCC1)S(=O)(=O)c1ccc(C)cc1,-77*,-25%,2%,0%,-17%
CCN1C(=O)c2ccccc2Sc2ccc(NC(=O)Cc3ccc(OC)c(OC)c3)cc21,-39,u,x,2%,u
CC1CCN(c2ccc(-c3nc(-c4ccccc4)no3)cc2[N+](=O)[O-])CC1,-17,-9%,x,-3%,-13%
C=CCN(c1ccc(C(=O)Nc2ccc(C)c(C)c2)cc1)S(C)(=O)=O,-69*,-27%,0%,-9%,-27%
O=C(c1ccc(Cl)c(S(=O)(=O)N2CCCCC2)c1)N1CCN(Cc2ccccc2)CC1,-61*,-23%,-5%,1%,-24%
Cc1cc(C)n(-c2nc(-n3nc(C)cc3C)c3c4c(sc3n2)COC(C)(C)C4)n1,-7,x,3%,x,x
COc1ccc(OC)c(NC(=O)c2cc(OC(C)=O)cc(C(=O)Nc3cc(OC)ccc3OC)c2)c1,u,x,19%,1%,x
Cc1cc(-n2c(C)cc(C(=S)N3CCOCC3)c2C)ccc1Br,-66*,u,2%,-20%,-14%
O=C(c1ccc(Br)cc1)c1cc([N+](=O)[O-])ccc1N1CCCCC1,-91*,x,0%,-8%,x
SMILES,HCMV inh,Vaccinia mCherry,LmPK inh,TbPYK inhibitor,Vaccinia Venus
CN1CCN(c2ccc(NC(=O)c3ccc([N+](=O)[O-])o3)cc2Cl)CC1,-101*,13µM*,-3%,0%,u
COC(=O)COc1ccc(/C=N/NC(=O)CN(c2ccccc2OC)S(=O)(=O)c2ccccc2)cc1,-100*,-19%,2%,-1%,2%
C=CCn1c(SCC(=O)Nc2sccc2C(N)=O)nc2ccccc2c1=O,-38,x,4%,-6%,u
Cc1ccc(OC(=O)c2ccccc2P(=O)(O)O)cc1,82,-16%,4%,0%,-7%
COc1ccc(-n2c(-c3ccco3)nc3c(cnn3-c3ccc(C)cc3)c2=O)cc1,-5,u,10%,3%,-25%
S=C(Nc1ccccc1)N1CCCCC1,-4,x,-9%,2%,x
COc1cccc(NC(=O)CNC(=O)[C@@H]2Cc3ccccc3CN2C(=O)OC(C)(C)C)c1,-37,-2%,13%,1%,-23%
COc1ccc2c(CNCCc3ccc(SC)cc3)c(C(=O)O)n(Cc3ccc(F)cc3)c2c1,-74*,u,x,-15%,-30%
CCc1ccc(NC(=O)Cn2c(=O)n(CCCC(=O)NCc3ccc4c(c3)OCO4)c(=O)c3ccccc32)cc1,18,-10%,x,7%,-12%
Cc1nc(Cl)cc(N/N=C/c2ccc(O)cc2)n1,-1,x,-1%,0%,x
CN(C)S(=O)(=O)N1CCN(S(=O)(=O)c2ccc(F)cc2)CC1,7,i,-11%,-1%,-7%
CCCCCCCSc1cc(OC)c(CCNC)cc1OC,-99*,x,-2%,2%,u
COc1ccc(CNC(=O)N[C@@H](CC(C)C)C(=O)O)cc1OC,0,x,-3%,7%,x
O=C(c1cc(COc2ccc(F)cc2Cl)on1)N1CCC(c2ccncc2)CC1,-67*,-20%,0%,-1%,-20%
COC(COC(N)=O)C1=C(N2CC2)C(=O)C(C)=C(N2CC2)C1=O (stereo unspecified),-5,u,x,-12%,2.8µM*
Cc1csc(NC(=O)c2ccoc2C)n1,100,x,16µM*,u,x
COc1ccc(C(=O)Nc2ccc(-c3nnc4n3CCCCC4)cc2)cc1OC,-18,10%,x,-4%,10%
O=C(Nc1nc2ccccc2s1)c1cc(-c2ccccc2)nn1-c1ccccc1,-75*,u,3%,-6%,13%
Cc1cc(C)c2oc(-c3cccc(NC(=O)c4ccco4)c3)nc2c1,-11,-6%,x,-17%,-9%
COc1ccc(CNC(=O)c2cc3cc(C)ccc3n2C)cc1,-79*,u,x,-1%,18%
COC(=O)c1cccc(NC(=O)c2ccc3c(c2)C(=O)N(CC2CCCO2)C3=O)c1 (stereo unspecified),-9,i,2%,3%,-5%
COc1ccc(-c2c(-c3cc(OC)cc(OC)c3)n(C)c3ccc(-c4ccc5cc[nH]c5c4)cc23)cc1,1,-10%,x,-1%,-8%
Cc1nn(-c2ccccc2)c(C)c1NC(=O)COC(=O)CC(C)c1ccccc1 (stereo unspecified),-63*,i,x,2%,-9%
